These results are taken from article PMC4336329 (PLoS ONE, 2015).

Among all 310,000 compounds or so, about 14,000 (4.5%) showed an effect of 50% or more. Effects have a minus sign here. The sample as a whole holds a higher share of strong results than the screen did.
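Note: peak tail current of the secondary pulse compared with the same well before compound.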

Chain of human ether-à-go-go-related gene (hERG) potassium channel (Q12809 whole entry, looked up): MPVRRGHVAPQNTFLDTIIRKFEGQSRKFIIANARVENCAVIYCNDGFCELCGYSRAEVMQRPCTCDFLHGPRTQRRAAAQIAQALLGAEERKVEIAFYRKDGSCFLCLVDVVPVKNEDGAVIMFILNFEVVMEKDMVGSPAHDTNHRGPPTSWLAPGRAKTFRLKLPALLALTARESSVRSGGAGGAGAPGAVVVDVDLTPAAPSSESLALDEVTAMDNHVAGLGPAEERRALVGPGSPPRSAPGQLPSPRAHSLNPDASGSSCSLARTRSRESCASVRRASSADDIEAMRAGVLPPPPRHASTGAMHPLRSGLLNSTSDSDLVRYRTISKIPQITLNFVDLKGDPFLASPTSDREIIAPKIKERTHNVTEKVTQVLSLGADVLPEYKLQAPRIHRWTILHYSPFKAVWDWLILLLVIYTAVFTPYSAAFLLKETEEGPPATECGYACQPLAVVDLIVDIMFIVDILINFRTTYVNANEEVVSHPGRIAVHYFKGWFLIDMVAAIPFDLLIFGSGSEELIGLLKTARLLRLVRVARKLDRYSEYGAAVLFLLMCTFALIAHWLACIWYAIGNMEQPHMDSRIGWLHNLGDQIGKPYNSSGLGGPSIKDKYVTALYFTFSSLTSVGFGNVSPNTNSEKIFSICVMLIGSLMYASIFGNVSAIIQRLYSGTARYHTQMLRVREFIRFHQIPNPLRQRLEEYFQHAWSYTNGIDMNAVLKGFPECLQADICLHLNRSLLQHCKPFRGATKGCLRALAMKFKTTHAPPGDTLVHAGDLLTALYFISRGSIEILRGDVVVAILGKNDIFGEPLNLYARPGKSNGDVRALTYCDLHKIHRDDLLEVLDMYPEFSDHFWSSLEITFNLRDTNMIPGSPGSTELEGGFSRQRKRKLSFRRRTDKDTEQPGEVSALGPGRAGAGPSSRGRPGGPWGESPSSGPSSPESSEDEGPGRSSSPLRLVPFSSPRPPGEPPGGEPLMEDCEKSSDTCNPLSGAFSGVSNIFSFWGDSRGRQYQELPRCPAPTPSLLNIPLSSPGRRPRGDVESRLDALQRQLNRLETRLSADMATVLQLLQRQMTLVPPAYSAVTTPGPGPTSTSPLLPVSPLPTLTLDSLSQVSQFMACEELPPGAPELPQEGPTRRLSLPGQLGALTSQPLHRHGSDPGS

This assay has as its target human ether-à-go-go-related gene (hERG) potassium channel (human, UniProt Q12809). Nature of the assay: primary screen, population patch clamp on CHO cells stably expressing hERG; higher = less effect of the substance.
Regarding `CCOC(=O)N[C@H](Cc1c[nH]c2ccccc12)C(=O)NC1CC1`, the “hERG current change (%, negative = inhibition) at 10uM” value turned out to be 3.42%. As for `COc1cc(C)ccc1OCCCCNCc1ccccc1.O=C(O)C(=O)O`, the “hERG current change (%, negative = inhibition) at 10uM” value turned out to be -0.752%.

With `CC(=O)Nc1ccc(S(=O)(=O)N2CCCC(C(=O)O)C2)cc1` (stereo not shown), the “hERG current change (%, negative = inhibition) at 10uM” value is -3.16%.

In the case of `O=C(COc1ccccc1)N1CCN=C1c1ccccc1`, the “hERG current change (%, negative = inhibition) at 10uM” value was -77.5%. With `C/C(=N\OC(=O)c1c(-c2ccccc2Cl)noc1C)c1nccs1`, the “hERG current change (%, negative = inhibition) at 10uM” value is reported as -2.44%. Under `O=[N+]([O-])c1cnn(-c2nc(-c3ccccc3)cc(C(F)(F)F)n2)c1` stands 8.82%. The result for `Cl.NC(=NCc1ccccc1)c1cccc([N+](=O)[O-])c1` reads -20%; that for `COc1cc(C(C)=O)ccc1OCC(=O)Nc1ccc2nc(C)sc2c1`, 13.4%. The result for `O=C1N(Cc2cccc(Cl)c2)C[C@@H]2C[C@@H](c3ccccn3)N3CCC[C@@]123` reads -18.5%. `Cc1cc(C)cc(NC(=O)NCC2CCN(Cc3cc(C)ccc3C)CC2)c1`: the “hERG current change (%, negative = inhibition) at 10uM” value was -51%. Take `COc1ccc2[nH]cc(CCNC(=O)C3CC(=O)N(c4ccc(Cl)cc4)C3)c2c1` (stereo not shown): the “hERG current change (%, negative = inhibition) at 10uM” value was -10.4%. Consider `O=C(NCCO)/C(=C/c1ccc2c(c1)OCO2)NC(=O)c1ccc(Br)cc1`, for which the “hERG current change (%, negative = inhibition) at 10uM” value is reported as -69.5%.

As for `Cc1ccc(-c2nc3c(c(=O)c4ccccc4n3C)c(=O)n2Cc2ccco2)cc1`, the “hERG current change (%, negative = inhibition) at 10uM” value came to 2.18%.

With `CCOc1ccc(NC(=O)CN2CC(c3ccccc3)CC2=O)cc1` (stereo not shown), the “hERG current change (%, negative = inhibition) at 10uM” value amounted to -19.9%. The result for `Cc1cc2nc(-c3ccco3)cc(C(F)(F)F)n2n1` reads -5.82%. Under `COc1ccc(C(=O)NCC(=O)OCC(=O)Nc2ncc(Cl)cc2Cl)cc1[N+](=O)[O-]` stands -37.3%.

With `Cc1cc(=O)n2nc(N3CCCC(C(=O)N4CCN(c5ccccc5)CC4)C3)sc2n1` (stereo not shown), the “hERG current change (%, negative = inhibition) at 10uM” value is listed as -53.5%. Regarding `COc1ccc(CNC(c2ccccc2)c2ccc(Cl)cc2)cc1` (stereo not shown), the “hERG current change (%, negative = inhibition) at 10uM” value is 6.38%. The result for `CC1=NC(Nc2nc(C)c3ccccc3n2)=NC(C)(C)C1` reads -69.4%. Under `Cc1ccsc1/C=N/NC(=O)CN1CCN(S(=O)(=O)c2ccc(Br)cc2)CC1` stands -41.7%.

`O=C(CN1CCOc2ccccc21)NCc1ccco1`: the “hERG current change (%, negative = inhibition) at 10uM” value worked out at 2.93%. The result for `CCCCCCN1CC(=O)N2[C@@H](Cc3c([nH]c4ccccc34)C2(C)C)C1=O` reads 13.9%; that for `O=[N+]([O-])c1cccc(Cl)c1NCCNc1ncc(C(F)(F)F)cc1Cl`, 15.6%.

With `O=C(c1cc(Br)ccc1OC(F)F)N1CCN2CCCC2C1` (stereo not shown), the “hERG current change (%, negative = inhibition) at 10uM” value is on record as -4.15%. Under `COc1ccc(OC)c(NC(=O)c2ccc(Cl)cc2)c1` stands -5.32%; under `CC(C(N)=O)N1CC(c2ccccc2)CC1=O` (stereo not shown), -4.86%; under `COc1ccc(C(=O)NC2CCN(C(=S)Nc3ccccc3)CC2)cc1`, 12.7%. Under `c1csc(-c2nc(N3CCOCC3)c3ccccc3n2)c1` stands -10.1%; under `CCCN(CC(=O)Nc1ccccc1C)C(=O)CC(NC(=O)c1ccccc1)c1ccccc1` (stereo not shown), -52.7%.

With `Cc1nn(C)c(C)c1S(=O)(=O)N(CC(=O)NCCN1CCOCC1)c1ccc(C(C)C)cc1`, the “hERG current change (%, negative = inhibition) at 10uM” value is on record as -2.41%. Take `CCC1CCCCN1CCCNC(=O)Cn1c(=O)c2cccn2c2cccnc21` (stereo not shown): the “hERG current change (%, negative = inhibition) at 10uM” value was determined as 12.1%. As for `C=CCn1c(SCC(=O)Nc2ccc(N3CCOCC3)cc2)nc2ccccc2c1=O`, the “hERG current change (%, negative = inhibition) at 10uM” value came to 3.75%. The result for `COc1ccc(OCC(O)CN2CCCCC2)cc1.Cl` (stereo not shown) reads 8.1%.

Turning to `Cc1ccc(/C=N/NC(=O)Cn2cnc3ccccc32)cc1`, the “hERG current change (%, negative = inhibition) at 10uM” value was 14.4%. Under `CC(=O)NCCC(=O)Nc1cc(S(=O)(=O)N2CCCCC2)ccc1Oc1ccccc1` stands -64.9%; under `Cc1nn(C(=O)c2cccnc2)c(C)c1C`, 0.855%; under `Cc1[nH]c2ccccc2c1/C=N/NC(=O)CNC(=O)c1ccccc1`, -9.38%. For `Cn1c(=O)c(=O)n(C)c2cc(S(=O)(=O)NCCOc3ccccc3Cl)ccc21`, the “hERG current change (%, negative = inhibition) at 10uM” value was 1.26%. The result for `CCCCOCCCNC(=O)c1ccc(OC)cc1` reads -6.63%; that for `CCOC(=O)c1c(-c2ccccc2)csc1NC(=O)c1nn(CC)cc1Br`, 6.4%; that for `Cn1c(-c2ccc(F)cc2)cnc1NCc1cccc([N+](=O)[O-])c1`, -70.9%. Under `CCCCn1c(CCCNC(=O)CC)nc2ccccc21` stands -37.3%.

Consider `CCC(=O)Oc1ccc(C(=O)Nc2ccccc2C(=O)NCC(C)C)cc1`, for which the “hERG current change (%, negative = inhibition) at 10uM” value stood at 15.6%. For `COc1cc(OC)c2c(-c3ccccc3)cc(=O)oc2c1C(CCN1CCCC1)c1ccc2c(c1)OCO2` (stereo not shown), the “hERG current change (%, negative = inhibition) at 10uM” value is on record as -46.9%. Under `CC(=O)O.CC1(C)CC(=O)C2=C(C1)NC1=C(C(=O)c3ccccc31)C2c1cc([N+](=O)[O-])ccc1O` (stereo not shown) stands -37.1%. The result for `CC(=O)NCCn1c(SCC(=O)c2ccc(Cl)cc2)nc2ccccc2c1=O` reads -4.33%; that for `Cc1ccc(NC(=O)c2ccc(-n3cncn3)c([N+](=O)[O-])c2)cc1F`, -18.1%; that for `CCN(CC)C(=O)CSC1=C(C#N)C(c2ccco2)C(C(=O)OCCOC)=C(C)N1` (stereo not shown), 10.5%.

Regarding `Cc1ccc(CN2CCN(C(=O)c3ccncc3)CC2)cc1.O=C(O)C(=O)O`, the “hERG current change (%, negative = inhibition) at 10uM” value is -0.159%.

For `Cc1ccc(/C=C2\C(=N)N3N=C(CC(=O)N4CCOCC4)SC3=NC2=O)o1`, the “hERG current change (%, negative = inhibition) at 10uM” value is 12.2%. The result for `O=C(NCC1CCCO1)/C(=C\c1cccc([N+](=O)[O-])c1)NC(=O)c1ccccc1` (stereo not shown) reads -33%. The result for `COCc1cc(CN2CCCC(C(=O)c3cccc(C(F)(F)F)c3)C2)ccc1OC` (stereo not shown) reads -63.1%; that for `CC(C)CC(=O)Nc1ccccc1-c1nnn(CC(=O)N2CCOCC2)n1`, -2.78%.

Turning to `O=C(c1ccncc1)c1ccc(N2CCN(C3CC(=O)N(Cc4cccs4)C3=O)CC2)cc1` (stereo not shown), the “hERG current change (%, negative = inhibition) at 10uM” value was -79.3%. Take `CC(CCc1ccccc1)NCC(O)c1cccc([N+](=O)[O-])c1.Cl` (stereo not shown): the “hERG current change (%, negative = inhibition) at 10uM” value is -56.2%. The result for `CC(C)CN(C(=O)COC(=O)c1ccc(Br)cc1)c1c(N)n(Cc2ccccc2)c(=O)[nH]c1=O` reads -2.83%. In the case of `CN(C(=O)C1CCCN(c2ncnc3c2nc2n3CCCCC2)C1)c1cccc(Cl)c1` (stereo not shown), the “hERG current change (%, negative = inhibition) at 10uM” value is given as -45.9%.

Turning to `CCOC(=O)c1c(NC(=S)Nc2ccccc2)sc2c1CCN(C)C2`, the “hERG current change (%, negative = inhibition) at 10uM” value was -74.2%. For `CN(C)S(=O)(=O)c1ccc2c(c1)C(CC(=O)O)NC2=O` (stereo not shown), the “hERG current change (%, negative = inhibition) at 10uM” value was 6.72%. The result for `CCOC(=O)c1c(NC(=S)N2CCCCC2)sc2c1CCN(C(=O)OCC)C2` reads -1.16%; that for `COc1ccc(OC)c(CNc2ncc(-c3cccc([N+](=O)[O-])c3)n2C)c1.O=C(O)C(=O)O`, -54.8%; that for `CCOc1cccc(OCCNC2CCCC2)c1.O=C(O)C(=O)O`, 5.28%. The result for `COc1ccnc(Oc2ccc(F)cc2)c1C(=O)N/C=N/OCc1c(Cl)cccc1Cl` reads -5.9%; that for `COc1c(C)cc(C(=O)C2CCCN(Cc3ccc(Oc4ncccn4)cc3)C2)cc1C` (stereo not shown), -68.9%. In the case of `O=C(Cn1cc2c(n1)CCCC2)NC1CCN(Cc2ccccc2)CC1`, the “hERG current change (%, negative = inhibition) at 10uM” value worked out at -8.32%. Consider `CCc1cc2c3c(c1)C1(C(=O)N3C(C)(C)CC2C)C(C#N)=C(N)N2C(=C1C#N)Nc1ccccc12` (stereo not shown), for which the “hERG current change (%, negative = inhibition) at 10uM” value worked out at -1.49%. In the case of `CC(C)OC(=O)c1cc(C(=O)c2cc(F)ccc2O)coc1=N`, the “hERG current change (%, negative = inhibition) at 10uM” value is recorded as -7.34%. On to `CC(C)(C)C(=O)N1c2ccccc2CCc2ccccc21`, for which the “hERG current change (%, negative = inhibition) at 10uM” value was -0.0543%.

On to `Cc1nn(C)c(Cl)c1CN1CCCC(CO)(Cc2cccc(Cl)c2)C1` (stereo not shown), for which the “hERG current change (%, negative = inhibition) at 10uM” value is given as -59.8%. `S=C(NCc1cccnc1)Nc1cccc2ccccc12`: the “hERG current change (%, negative = inhibition) at 10uM” value is -9.3%. The result for `O=C(CCCn1c(SCC(=O)NCC2CCCO2)nc2ccccc2c1=O)NCC1CCCO1` (stereo not shown) reads -5.18%; that for `COc1ccccc1C(CNC(=O)C(C)(C)Oc1ccc(Cl)cc1)N1CCCC1` (stereo not shown), -45.1%; that for `Cc1ccc(/C=N/NC(=O)c2ccc(Cn3cc([N+](=O)[O-])cn3)o2)cc1`, -65%. Regarding `Fc1ccc(C(CCNCc2cccs2)c2ccco2)cc1` (stereo not shown), the “hERG current change (%, negative = inhibition) at 10uM” value is -66.8%.

With `Cc1nc2cc(C)c(C)cc2s1`, the “hERG current change (%, negative = inhibition) at 10uM” value amounted to 15.7%.

Consider `Cn1nc(C(F)(F)F)c(-c2cccc(C(F)(F)F)c2)c1NC(=O)c1cccnc1`, for which the “hERG current change (%, negative = inhibition) at 10uM” value worked out at -6.76%. The result for `CCOc1ccc(CN(C)CC(=O)NCc2ccccc2)cc1` reads -76.1%; that for `O=C(COc1ccccc1)N1CCCCCCC1`, 3.25%; that for `CC(C(=O)O)n1nc2ccccc2n1` (stereo not shown), 21.4%. The result for `Cc1c(C(=O)N(C)CCC#N)oc2ccc(S(=O)(=O)N3CCOCC3)cc12` reads 10.1%. As for `COC(=O)c1cc(Br)c(=O)n(CCc2ccc(F)cc2)c1`, the “hERG current change (%, negative = inhibition) at 10uM” value was -24.9%.

`CCOC(=O)c1cc(-c2ccccc2)sc1NC(=O)C(C)C`: the “hERG current change (%, negative = inhibition) at 10uM” value is recorded as 13.8%.

For `CNc1ccc(Br)cc1C(O)c1ccccc1` (stereo not shown), the “hERG current change (%, negative = inhibition) at 10uM” value is listed as -3.18%. `CCCCCCOC(=O)C(C#N)c1nc2ccccc2nc1N1CCOCC1` (stereo not shown): the “hERG current change (%, negative = inhibition) at 10uM” value was 1.23%. Take `COc1ccc(CN(C(=O)CNC(=O)c2ccco2)C(C(=O)NC2CCCC2)c2ccco2)cc1` (stereo not shown): the “hERG current change (%, negative = inhibition) at 10uM” value was -15.9%. For the compound `COc1ccccc1CNC(=O)[C@H](Cc1c[nH]c2ccccc12)NC(=O)[C@@H]1Cc2ccccc2CN1`, the “hERG current change (%, negative = inhibition) at 10uM” value was -16.5%. With `Cc1ccc(CNC(=O)c2cc(-c3ccccc3)nn2CC2CC(c3cccnc3)=NO2)cc1` (stereo not shown), the “hERG current change (%, negative = inhibition) at 10uM” value is listed as -69.7%. Turning to `Cc1ccc2cc3cc(C(=O)NCCC(C)C)oc3nc2c1`, the “hERG current change (%, negative = inhibition) at 10uM” value is 8.43%.

Consider `COc1ccc2oc(=O)c(C(=O)N3CCc4ccccc43)cc2c1`, for which the “hERG current change (%, negative = inhibition) at 10uM” value was 15.8%. Turning to `O=C(Cc1cccs1)N/N=C\c1ccc(O)cc1`, the “hERG current change (%, negative = inhibition) at 10uM” value worked out at 14.5%.

In the case of `COc1cc(/C=C/C(=O)N(Cc2ccccc2)c2ccccn2)cc(OC)c1OC`, the “hERG current change (%, negative = inhibition) at 10uM” value is recorded as -23.2%.
